PubChem BioAssay
The source made the active and inactive calls. Unless noted, no rule for the calls is given here.

Tests used:
[1] = A549 cell viability effects, profiling panel, calcein-AM fluorescence, 48 h, basal (AID 1162); conditions: higher = more signal; also: test concentration not given here
[2] = adipocyte viability effects, profiling panel, cell-based, 3T3-L1 adipocytes, calcein-AM fluorescence, 48 h, basal (AID 1163); conditions: 3T3-L1 adipocytes viability, higher = more signal; also: test concentration not given here
[3] = HepG2 cell viability effects, profiling panel, calcein-AM fluorescence, 48 h, basal (AID 1164); conditions: higher = more signal; also: test concentration not given here
[4] = MM1S cell viability effects, profiling panel, calcein-AM fluorescence, 48 h, basal (AID 1165); conditions: higher = more signal;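 also: viability of MM1S multiple myeloma cells under basal unstimulated conditions; test concentration not given here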
[5] = basal RPMI8226 viability, no added stimulus, profiling panel, cell-based, calcein-AM fluorescence, 48 h, PK04 Diversity Set (AID 1166); conditions: RPMI8226 myeloma viability, higher = more signal;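 also: cells grown under basal conditions without added stimulus; test concentration not given here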
[6] = basal HepG2 mitochondrial membrane potential changes, profiling panel, cell-based, JC-1 fluorescence, 24 h, 100 nL compound (AID 1167); conditions: higher = more signal; also: test concentration not given here
[7] = basal 3T3-L1 adipocyte mitochondrial potential changes, profiling panel, cell-based, JC-1 fluorescence, 3T3-L1 adipocytes, 24 h, 100 nL compound (AID 1168); conditions: JC-1 mitochondrial fluorescence, higher = more signal, called active from +8 up or from −8 down; also: test concentration not given here
[8] = basal RPMI8226 mitochondrial membrane potential changes, profiling panel, cell-based, JC-1 fluorescence, 24 h, 100 nL compound (AID 1169); conditions: RPMI8226 myeloma, JC-1 mitochondrial potential fluorescence, higher = more signal; also: test concentration not given here
[9] = basal MM1S mitochondrial membrane potential changes, profiling panel, cell-based, JC-1 fluorescence, 24 h, 100 nL compound (AID 1170); conditions: higher = more signal; also: test concentration not given here
[10] = A549 lung cancer cell viability effects, profiling panel, resazurin fluorescence, 24 h, PK04 Diversity Set (AID 1171); conditions: higher = more signal, called active from +8 up or from −8 down; also: test concentration not given here
[11] = HepG2 liver cancer cell viability effects, profiling panel, resazurin fluorescence, 24 h, PK04 Diversity Set (AID 1172); conditions: higher = more signal; also: test concentration not given here
[12] = basal S. cerevisiae growth modulation, no modifier, primary screen, OD600, strain BY4716, 24 h, basal condition (AID 1173); conditions: OD600, 24 h, higher = more signal, called active from +8 up or from −8 down
[13] = MM1S myeloma cell viability, profiling panel, resazurin fluorescence, basal, 24 h, PK04 Diversity Set (AID 1174); conditions: higher = more signal, called active from +8 up or from −8 down;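 also: MM1S multiple myeloma cell line; test concentration not given here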
[14] = molecular target: Dihydroorotate dehydrogenase (quinone), mitochondrial (Plasmodium falciparum (isolate 3D7)) (UniProt Q08210); experiment: PfDHODH enzyme inhibitors, primary screen, biochemical, C-terminal His tag, absorbance 600 nm (AID 1175); conditions: DCIP absorbance 600 nm, higher = more signal, called active from +8 up or from −8 down;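 also: recombinant parasite enzyme with a five histidine tag at its C terminus; test concentration not given here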
[15] = P. aeruginosa biofilm formation inhibitors, primary screen, strain PAO1, LB-PBS medium, absorbance 600 nm (AID 1176); also: test concentration not given here; conditions: P. aeruginosa PAO1 growth/biofilm, A600, 12 h; higher = more signal
[16] = S. cerevisiae RM11-1a growth modifiers, primary screen, strain RM11-1a, OD600, basal, 24 h (AID 1177); conditions: OD600, 24 h, higher = more signal, called active from +8 up or from −8 down;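 also: cultures grown under basal conditions with no added stressor; test concentration not given here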
[17] = E. coli acrAB mutant growth effects, primary screen, E. coli filamentation inducers, strain DRC39, OD650, 24 h (AID 1178); conditions: higher = more signal, called active from +8 up or from −8 down;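 also: growth measured as culture turbidity by optical density at 650 nm; test concentration not given here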
[18] = E. coli acrAB mutant growth effects, primary screen, E. coli filamentation inducers, strain DRC39, OD650, 48 h (AID 1179);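 also: screen aims at cell division blockers that make cells filament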; conditions: E. coli DRC39 delta-acrAB growth, higher = more signal, called active from +8 up or from −8 down
[19] = RPMI8226 myeloma cell viability, profiling panel, resazurin fluorescence, basal, 24 h, PK04 Diversity Set (AID 1180); conditions: higher = more signal;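 also: RPMI8826 multiple myeloma cell line at 5000 cells per well; test concentration not given here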
[20] = molecular target: E3 ubiquitin-protein ligase XIAP (Homo sapiens) (UniProt P98170); experiment: XIAP binders, primary screen, biophysical, small-molecule microarray, fluorescence 635 nm (AID 1181); conditions: small-molecule microarray binding, higher = more signal;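 also: score merges 667 nm emission and signal to noise over triplicate slides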
Chain of E3 ubiquitin-protein ligase XIAP (Homo sapiens) (P98170 whole entry, looked up): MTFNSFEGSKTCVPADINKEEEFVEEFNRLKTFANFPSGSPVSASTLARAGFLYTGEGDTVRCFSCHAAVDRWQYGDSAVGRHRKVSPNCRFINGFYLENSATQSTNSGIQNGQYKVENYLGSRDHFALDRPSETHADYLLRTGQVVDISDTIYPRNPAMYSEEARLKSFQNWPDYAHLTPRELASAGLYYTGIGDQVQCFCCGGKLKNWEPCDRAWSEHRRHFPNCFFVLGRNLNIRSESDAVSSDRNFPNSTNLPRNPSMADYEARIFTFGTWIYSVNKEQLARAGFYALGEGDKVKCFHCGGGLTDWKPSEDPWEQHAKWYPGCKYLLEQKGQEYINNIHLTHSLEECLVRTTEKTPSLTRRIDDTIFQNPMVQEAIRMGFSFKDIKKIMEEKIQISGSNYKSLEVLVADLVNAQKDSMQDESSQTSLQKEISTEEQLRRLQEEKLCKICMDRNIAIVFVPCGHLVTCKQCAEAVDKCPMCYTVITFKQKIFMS

Chain of Dihydroorotate dehydrogenase (quinone), mitochondrial (Plasmodium falciparum (isolate 3D7)) (Q08210 whole entry, looked up): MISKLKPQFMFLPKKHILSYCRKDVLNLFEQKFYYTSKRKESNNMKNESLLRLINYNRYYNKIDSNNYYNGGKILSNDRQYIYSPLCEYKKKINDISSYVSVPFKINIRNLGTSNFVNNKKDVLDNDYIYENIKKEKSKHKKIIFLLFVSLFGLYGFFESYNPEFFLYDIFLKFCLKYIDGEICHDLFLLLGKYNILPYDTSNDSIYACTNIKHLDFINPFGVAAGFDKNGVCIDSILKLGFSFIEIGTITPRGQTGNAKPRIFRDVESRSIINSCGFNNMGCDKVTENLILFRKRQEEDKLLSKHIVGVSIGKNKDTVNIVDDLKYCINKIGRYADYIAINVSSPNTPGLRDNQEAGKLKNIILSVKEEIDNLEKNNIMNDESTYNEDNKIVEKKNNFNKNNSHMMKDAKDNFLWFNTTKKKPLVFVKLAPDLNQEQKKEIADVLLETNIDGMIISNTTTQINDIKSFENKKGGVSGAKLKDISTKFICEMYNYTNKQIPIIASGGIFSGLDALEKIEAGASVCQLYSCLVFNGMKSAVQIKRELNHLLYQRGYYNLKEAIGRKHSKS

SMILES | z-score [1] | z-score [2] | z-score [3] | z-score [4] | z-score [5] | z-score [6] | z-score [7] | z-score [8] | z-score [9] | z-score [10] | z-score [11] | z-score [12] | z-score [13] | composite z-score [14] | z-score [15] | z-score [16] | z-score [17] | z-score [18] | z-score [19] | composite z-score [20]
CCOC(=O)NN=C1C[C@@H](O)[C@@H](O)[C@@H]2[C@@H]3C(=O)N(Cc4ccc5c(c4)OCO5)C(=O)[C@@H]3CC[C@H]12 | -0.257 | -0.132 | 0.473 | 0.457 | -0.0903 | -0.268 | -0.754 (inactive) | 0.386 | -1.34 | -0.027 (inactive) | 0.514 | 0.923 (inactive) | -0.343 (inactive) | 0.005 (inactive) | -0.981 (inactive) | 0.169 (inactive) | 0.298 (inactive) | 0.19 (inactive) | 0.3 | -0.0294
CC(C)(C)N1C(=O)[C@H]2[C@H]3[C@H](O)[C@H](O)CC(=O)[C@@H]3CC[C@H]2C1=O | -0.743 | 0.436 | 0.178 | -0.102 | -0.052 | -0.323 | -0.715 (inactive) | 0.967 | 0.419 | 0.756 (inactive) | -0.0291 | -0.693 (inactive) | -0.0757 (inactive) | -0.251 (inactive) | 0.27 (inactive) | -0.736 (inactive) | -0.268 (inactive) | -0.653 (inactive) | -0.0415 | -0.177
CC(CCN1CCCCc2nc(C)c(C)cc21)=NO[C@H](C)c1cn([C@H](CO)Cc2ccccc2)nn1 | 0.277 | 0.72 | -0.386 | 0.607 | -1.4 | -0.969 | -2.1 (inactive) | 0.686 | -0.457 | -0.0266 (inactive) | -0.605 | -0.241 (inactive) | 0.0783 (inactive) | 0.301 (inactive) | -0.503 (inactive) | -0.134 (inactive) | -0.894 (inactive) | -0.488 (inactive) | 0.594 | 0.0595
CO[C@H]1COC(=O)CC=C[C@H](C)[C@@H](OC)COC(=O)[C@@H](C)COC(=O)CC=C[C@@H]1C | -0.0895 | 1.19 | 0.389 | 0.242 | 0.21 | 0.429 | 0.673 (inactive) | -0.296 | 1.01 | 0.455 (inactive) | -0.0033 | -1.2 (inactive) | 0.277 (inactive) | 0.151 (inactive) | -0.92 (inactive) | -0.288 (inactive) | 0.224 (inactive) | -0.979 (inactive) | 0.721 | -0.142
CCCCC#C[C@@H]1C=C[C@H](Oc2ccc(C(=O)OC)cc2)[C@@H](COC(=O)OCC)O1 | -1.07 | 0.416 | -3.26 | -3.56 | -3.46 | -0.918 | 0.281 (inactive) | -0.614 | -1.95 | 0.313 (inactive) | 0.257 | -4.46 (inactive) | -1.6 (inactive) | -0.189 (inactive) | 0.472 (inactive) | -0.37 (inactive) | -0.301 (inactive) | -0.0901 (inactive) | -1.08 | -0.194
O=C1CCCC=C1C(O)CCOC(c1ccccc1)(c1ccccc1)c1ccccc1 (stereo not given) | -0.893 | -0.268 | -0.26 | -3.43 | -3.62 | -2.77 | -0.115 (inactive) | -0.879 | -0.0919 | 0.418 (inactive) | 0.0714 | -0.529 (inactive) | 0.0795 (inactive) | 0.466 (inactive) | 0.368 (inactive) | 1.25 (inactive) | 0.0368 (inactive) | -0.356 (inactive) | -0.193 | 0.412
CCO[C@H](c1cc(OC)cc([N+](=O)[O-])c1OC)[C@H](C)C=CCC(=O)OC | 1.23 | -0.629 | 0.381 | 1.02 | 0.799 | 0.879 | 0.269 (inactive) | 0.752 | -0.929 | -0.625 (inactive) | -0.0508 | -2.19 (inactive) | -1.43 (inactive) | -0.278 (inactive) | 0.18 (inactive) | 0.343 (inactive) | 0.884 (inactive) | 0.38 (inactive) | -0.622 | 0.601
CC(=O)OC[C@H]1O[C@H](CC=NO[C@H](C)c2cn([C@H](CO)Cc3ccccc3)nn2)C=C[C@@H]1OC(C)=O | -0.404 | -0.857 | -0.0224 | -0.955 | -1.94 | -0.485 | -0.963 (inactive) | 0.013 | 0.186 | 0.322 (inactive) | 0.242 | 1.53 (inactive) | -0.376 (inactive) | 0.53 (inactive) | 0.642 (inactive) | 1.57 (inactive) | -0.182 (inactive) | -0.554 (inactive) | 0.103 | 0.699
CCOC(=O)NN=C1C[C@@H](O)[C@@H](O)[C@@H]2[C@@H]3C(=O)N(C(C)(C)C)C(=O)[C@@H]3CC[C@H]12 | 0.338 | -0.666 | 1.34 | 0.469 | 0.541 | 0.361 | 0.314 (inactive) | -0.252 | -1.59 | -0.974 (inactive) | -1.46 | -0.962 (inactive) | -0.4 (inactive) | -0.397 (inactive) | 0.434 (inactive) | 0.179 (inactive) | 0.408 (inactive) | 0.72 (inactive) | -0.226 | -0.246
